Eleven compounds from PubChem BioAssay (NCATS) can be followed below.

Several values for one entry are separate records, joined by “and”; a condition that tells them apart may be missing. Identical values can stand only once. Results filed as inconclusive are left out. Values without a mark were called inactive. Activity calls are given as the source filed them. Calls follow the shape of the dose curve; as a rule, active = well fitted inhibition curve with a large enough effect; inconclusive = small, poorly fitted or top-dose-only effect; inactive = flat fitted curve, though single readings scatter.
Potency is read from the fitted curve at half-maximal effect.

This experiment relates to Zika virus NS2B-NS3 protease (linked construct). Briefly: Confirmatory screen NINDS AMC qHTS for Zika virus inhibitors (AID 1347152). Also: nearly all actives have a fitted effect of over 70% in size.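 As to activity change, negative = inhibition: AMC fluorescence gain from cleaved Bz-Nle-KRR-AMC substrate over 15 min; top concentration of the series differs between compounds; 0% = no-inhibitor control and -100% = no-enzyme control.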 Conditions: Purified linked NS2B-NS3, AMC substrate fluorescence; series mostly up to 110 µM; activity change, negative = inhibition: at the top concentration. The source says: Assay Submitters (PI): Avindra Nath, Ph.D., National Institute of Neurological Disorders and Stroke (NINDS), Bethesda, MD Radhakrishnan Padmanabhan, Ph.D., Georgetown University (GU), Washington D.C. Zika Virus causes congenital defects, including microcephaly and is associated with Guillain-Barre syndrome, eningoencephalitis and myelitis in infected adult. […] Using a target-based approach, we hope to establish a screening paradigm to uncover novel, cell-active NS2B-NS3 protease (Zika Virus) specific inhibitors from NCATS' collection of small molecules using qHTS. […] Four assay panel was created to identify potential Zika Virus inhibitors. Namely, (1) GU unlinked NS2B-NS3 AMC tagged protease qHTS, (2) GU unlinked NS2B-NS3 Rhodamine tagged protease qHTS, (3) NINDS linked NS2B-NS3 AMC tagged protease qHTS, (4) NINDS linked NS2B-NS3 Rhodamine tagged protease qHTS. Active compounds were re-acquired and re-screened to confirm inhibition. Inhibitors were further screened against various confirmatory and counterscreens in dose response format. Early Translation Branch (ETB) National Center for Advancing Translational Sciences (NCATS), Rockville, MD National Institute of Health (NIH), Bethesda, Maryland
Materials: For the linked assay, Nath lab (NINDS) provided the purified linked NS2B-NS3 protease which is consists of hydrophilic domain of NS2B linked to the NS3 protease domain by a flexible (-[…]-) linker. Control compound aprotinin is obtained from Thermo Scientific (#78432; Waltham, Massachusetts). NS2B-NS3 AMC substrate (Bz-Nle-Lys-Arg-Arg-AMC; Nle-KRR-AMC) purchased from Bachem (#I-1995; Torrance, CA). Ac-VKTGKR-AMC purchased from Genscript or Bachem, Ac-FAAGKR-AMC purchased from Genscript, Ac-GLVKRR-AMC purchased from Genscript, Ac-LKKR-AMC purchased from Genscript. NINDS AMC linked NS2B-NS3 protease qHTS protocol: Briefly, 3 microL of Zika virus linked NS2B-NS3 protease (1 nM for linked final concentration), in assay buffer (10 mM Tris-HCl pH 8.0 with 0.01% Tween 20) was dispensed into a 1,536-well solid-bottom black plate (Greiner Bio One, Monroe, NC). Twenty-three nL of compounds (final concentration range 7.28 nM to 114 microM) or control Aprotinin (final concentration range 3.47 nM to 114 microM) were transferred via Wako Pin-tool (Wako Automation, Richmond, VA). Samples were incubated (room temperature, protected from light) for 15 minutes followed by a 1 microL AMC substrate addition of (final concentration of 10 microM; Km = 18.3 µM). Plates were then read immediately on a ViewLux High-throughput CCD imager (PerkinElmer, Waltham, MA) equipped with standard UV fluorescence optics (340(30) nm excitation, 450(20) nm emission) then incubated (room temperature, protected from light) for 15 minutes (~20% conversion). The change in fluorescence intensity over the 15-minute reaction period was normalized against no-inhibitor and no-enzyme controls and the resulting percent inhibition data were fitted to a 4-parameter Hill equation. Aprotinin was used as the intraplate control.
In general terms: Quantitative high-throughput screening tests each substance at several concentrations.
As to `O=C(Nc1cc(C(F)(F)F)cc(C(F)(F)F)c1)c1cc(Cl)ccc1O`, the Potency was 49.4 µM (active).
In the case of `CC(C)c1ccccc1Cc1cc(C(=O)Nc2ccc(S(=O)(=O)c3ccccc3C(C)(C)C)cc2)c(O)c(O)c1O`, the “activity change, negative = inhibition” value is -5.52%.
As to `CN1CCC(CNc2ccc3ncc(-c4cccc(OC(F)(F)F)c4)n3n2)CC1`, the Potency was 27.1 µM (active).
`C[C@@]12O[C@@H](C[C@]1(O)CO)n1c3ccccc3c3c4c(c5c6ccccc6n2c5c31)CNC4=O`: the Potency was 24.1 µM (active).
Still for that read-out and setting: the value for `CCOC(=O)C1=C(C)NC2=C(C(=O)CC(C)(C)C2)C1c1ccc(-c2ccccc2)cc1` (stereo unspecified) was 17.1 µM (active); that for `COc1cc(C(=O)NS(=O)(=O)c2ccccc2C)ccc1Cc1cn(C)c2ccc(NC(=O)OC3CCCC3)cc12` was 9.61 µM (active).
For the compound `O=c1c2ccccc2nc2n1CCc1c-2[nH]c2ccccc12`, the Potency is 24.1 µM (active).
With `Cc1cc(CN2CCN(c3c(Br)cnc4nc(-c5ccc(N6CCN(C)CC6)cc5)[nH]c34)CC2)no1`, the Potency was 34.1 µM (active).
`CCN1CCN(Cc2ccc(-c3cc4c(N[C@H](C)c5ccccc5)ncnc4[nH]3)cc2)CC1`: the Potency was 44.1 µM (active).
As for `CCS(=O)(=O)c1cccc(-c2cc(C(=O)NC3CCN(C)CC3)c(C)c3[nH]c4ncc(C)cc4c23)c1`, the Potency was 24.1 µM (active).
Take `N#Cc1c(O)c2c(-c3ccc(-c4ccccc4O)cc3)csc2[nH]c1=O`: the Potency is 4.82 µM (active) and 8.79 µM (active).
